# Experimental data taken from PubChem BioAssay (NCATS).
# Inconclusive results are not listed. Activity calls are given as the source filed them. Unless noted, the call rests on the fitted dose curve; in most records, active means well fitted curve in the direction sought with a large enough effect; inconclusive means small, poorly fitted or top-dose-only effect, or another doubt; inactive means no such curve, though single readings can be large; an effect the other way counts as inactive or inconclusive.
# Experiments:
# [1] = target: Catechol O-methyltransferase (Homo sapiens) (UniProt P21964); experiment: Confirmatory Screen for Target Class Profiling of Small Molecule Inhibitors of Methyltransferases (AID 1745852; calls by dose curve; further: potency means the concentration at half of the fitted maximal effect; on activity change, negative = inhibition: on the % scale 0 is the no-effect control and ±100 the full control effect); settings: MTase-Glo luminescence, SAH detection, recombinant enzyme; measured here: COMT max response; stronger effect = lower value
# [2] = target: Guanidinoacetate N-methyltransferase (Homo sapiens) (UniProt Q14353); experiment: as above; settings: MTase-Glo luminescence, SAH detection, recombinant enzyme; activity change, negative = inhibition: at 57.3 µM (top of the series) unless noted; series mostly up to 57.3 µM
# [3] = target: Nicotinamide N-methyltransferase (Homo sapiens) (UniProt P40261); experiment: as above; settings: MTase-Glo luminescence, SAH detection, recombinant enzyme; measured here: NNMT max response; stronger effect = lower value
# [4] = target: Phenylethanolamine N-methyltransferase (Homo sapiens) (UniProt P11086); experiment: as above; settings: MTase-Glo luminescence, SAH detection, recombinant enzyme; measured here: PNMT max response; stronger effect = lower value
# [5] = Primary qHTS for inhibitors of nuclear receptor binding SET domain protein 2 (NSD2) in an RCH-ACV wild type WT cells (2C) (AID 1645877); settings: RCH-ACV (leukaemia line) NSD2 WT (2C) viability, CellTiter-Glo, 72 h; series mostly up to 44.9 µM; further: potency means the concentration at half of the fitted maximal effect; nearly all actives have a fitted effect of over 70% in size
# [6] = target: Rap guanine nucleotide exchange factor 3 (Homo sapiens) (UniProt O95398); experiment: Confirmatory qHTS for antagonist of cAMP-regulated guanine nucleotide exchange factor 3 (EPAC1) (AID 1645880); settings: EPAC1 Rap1B-BODIPY-GDP exchange, fluorescence; series mostly up to 115 µM; further: potency means the concentration at half of the fitted maximal effect; nearly all actives have a fitted effect of over 55% in size
# Summary of the method: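 Nucleotide exchange uses 100 nM EPAC1, 250 nM RAP1B-BODIPY-GDP and 50 uM GDP, with compounds in a concentration-titration series. After 5 min at room temperature, fluorescence (480 nm ex/540 nm em) is read every 5 min for 30 min. Data are normalized to control ATA and DMSO.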
# [7] = target: Rap guanine nucleotide exchange factor 3 (Homo sapiens) (UniProt O95398); experiment: Confirmatory qHTS for agonist of cAMP-regulated guanine nucleotide exchange factor 3 (EPAC1) (AID 1645881); settings: EPAC1 Rap1B BODIPY-GDP exchange fluorescence, 100% = cAMP control response; series mostly up to 154 µM;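 further: EPAC1 catalysed release of BODIPY-GDP from Rap1B seen as fluorescence loss; nearly all actives have a fitted effect of over 75% in size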
# [8] = target: Rap guanine nucleotide exchange factor 4 (Homo sapiens) (UniProt Q8WZA2); experiment: Confirmatory qHTS for agonist of cAMP-regulated guanine nucleotide exchange factor 4 (EPAC2) (AID 1645884); settings: EPAC2 GEF activity, Rap1B-BODIPY-GDP fluorescence, percent relative to cAMP agonist control; series mostly up to 154 µM;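 further: nucleotide exchange releases bodipy-GDP from Rap1 and this lowers its fluorescence; on the % scale 0 is the no-effect control and ±100 the full control effect; nearly all actives have a fitted effect of over 65% in size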
# [9] = target: Rap guanine nucleotide exchange factor 4 (Homo sapiens) (UniProt Q8WZA2); experiment: Confirmatory qHTS for antagonist of cAMP-regulated guanine nucleotide exchange factor 4 (EPAC2) (AID 1645885); settings: EPAC2 Rap1B-BODIPY-GDP exchange fluorescence, biochemical; series mostly up to 114 µM; further: on the % scale 0 is the no-effect control and ±100 the full control effect; nearly all actives have a fitted effect of over 25% in size
# [10] = target: Rap guanine nucleotide exchange factor 3 (Homo sapiens) (UniProt O95398); experiment: Counterscreen qHTS for agonist of cAMP-regulated guanine nucleotide exchange factor 3 (EPAC1) (AID 1645889); settings: EPAC1 Rap1B-BODIPY-GDP exchange, fluorescence; series mostly up to 154 µM; further: % of control where 0% means no effect; nearly all actives have a fitted effect of over 40% in size
# Summary of the method: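 Rap1B–BODIPY-GDP (250 nM) with 50 uM GDP; compounds pin-transferred to 9.74 nM–152 uM final (activator) or from 7.32 nM upwards (inhibitor). Fluorescence Ex/Em 480/540 nm read at 5 and 30 min, then after adding cAMP or buffer, at room temperature.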
# Chain of Rap guanine nucleotide exchange factor 3 (Homo sapiens) (O95398 whole entry, looked up): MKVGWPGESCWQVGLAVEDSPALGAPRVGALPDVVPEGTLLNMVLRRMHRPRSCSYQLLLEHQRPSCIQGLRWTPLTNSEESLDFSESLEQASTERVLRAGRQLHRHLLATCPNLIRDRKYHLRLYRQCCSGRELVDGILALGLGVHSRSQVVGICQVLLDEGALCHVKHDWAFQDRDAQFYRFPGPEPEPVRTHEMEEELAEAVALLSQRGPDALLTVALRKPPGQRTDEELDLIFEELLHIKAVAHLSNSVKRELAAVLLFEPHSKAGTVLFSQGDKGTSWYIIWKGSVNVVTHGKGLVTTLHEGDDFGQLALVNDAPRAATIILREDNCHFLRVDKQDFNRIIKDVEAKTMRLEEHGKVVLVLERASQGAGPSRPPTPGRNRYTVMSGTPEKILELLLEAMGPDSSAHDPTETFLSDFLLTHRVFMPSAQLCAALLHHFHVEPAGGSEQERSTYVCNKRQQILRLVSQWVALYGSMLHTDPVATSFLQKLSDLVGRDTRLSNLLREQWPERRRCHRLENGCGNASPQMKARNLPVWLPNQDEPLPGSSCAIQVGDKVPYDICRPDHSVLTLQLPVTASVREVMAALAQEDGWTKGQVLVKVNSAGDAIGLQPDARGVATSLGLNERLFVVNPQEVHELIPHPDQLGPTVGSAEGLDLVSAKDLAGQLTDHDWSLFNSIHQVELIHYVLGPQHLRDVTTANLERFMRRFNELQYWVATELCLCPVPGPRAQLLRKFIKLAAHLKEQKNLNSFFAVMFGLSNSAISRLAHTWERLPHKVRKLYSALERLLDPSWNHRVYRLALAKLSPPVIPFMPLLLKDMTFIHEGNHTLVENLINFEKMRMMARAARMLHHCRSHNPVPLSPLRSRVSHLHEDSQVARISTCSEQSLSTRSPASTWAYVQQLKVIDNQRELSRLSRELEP
# Chain of Catechol O-methyltransferase (Homo sapiens) (P21964 whole entry, looked up): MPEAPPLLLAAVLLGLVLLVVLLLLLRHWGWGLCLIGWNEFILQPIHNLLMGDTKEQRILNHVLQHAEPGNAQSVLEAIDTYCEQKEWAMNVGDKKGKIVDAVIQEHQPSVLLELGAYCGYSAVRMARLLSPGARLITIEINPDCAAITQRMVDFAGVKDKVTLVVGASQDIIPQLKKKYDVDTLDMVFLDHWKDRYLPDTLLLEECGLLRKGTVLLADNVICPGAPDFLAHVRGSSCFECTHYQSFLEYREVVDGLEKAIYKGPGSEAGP
# Chain of Rap guanine nucleotide exchange factor 4 (Homo sapiens) (Q8WZA2 whole entry, looked up): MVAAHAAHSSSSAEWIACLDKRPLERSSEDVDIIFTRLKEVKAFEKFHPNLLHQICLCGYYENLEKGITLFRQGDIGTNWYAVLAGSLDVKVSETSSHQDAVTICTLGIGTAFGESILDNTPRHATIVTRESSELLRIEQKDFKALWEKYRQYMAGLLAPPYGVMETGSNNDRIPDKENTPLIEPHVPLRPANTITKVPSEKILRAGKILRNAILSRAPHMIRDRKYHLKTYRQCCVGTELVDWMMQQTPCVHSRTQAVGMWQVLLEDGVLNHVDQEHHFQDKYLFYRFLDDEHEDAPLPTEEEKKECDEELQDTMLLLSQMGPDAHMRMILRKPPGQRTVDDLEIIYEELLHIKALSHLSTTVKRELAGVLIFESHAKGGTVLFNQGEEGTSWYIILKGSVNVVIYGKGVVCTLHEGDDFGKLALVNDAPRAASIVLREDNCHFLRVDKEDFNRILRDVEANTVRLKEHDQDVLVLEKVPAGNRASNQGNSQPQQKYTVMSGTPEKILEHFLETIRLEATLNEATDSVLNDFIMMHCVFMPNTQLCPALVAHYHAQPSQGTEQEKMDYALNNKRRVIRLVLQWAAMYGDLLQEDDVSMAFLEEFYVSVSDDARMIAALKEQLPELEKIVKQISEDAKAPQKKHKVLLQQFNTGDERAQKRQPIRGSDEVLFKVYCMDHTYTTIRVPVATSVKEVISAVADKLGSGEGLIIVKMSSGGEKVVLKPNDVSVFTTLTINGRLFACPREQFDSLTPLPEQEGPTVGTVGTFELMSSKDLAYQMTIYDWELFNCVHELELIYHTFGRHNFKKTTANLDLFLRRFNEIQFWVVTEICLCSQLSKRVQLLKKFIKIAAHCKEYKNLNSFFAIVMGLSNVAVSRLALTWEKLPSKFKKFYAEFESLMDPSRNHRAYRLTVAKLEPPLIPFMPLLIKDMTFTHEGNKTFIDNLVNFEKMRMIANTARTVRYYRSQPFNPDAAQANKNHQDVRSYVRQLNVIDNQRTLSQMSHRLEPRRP
# Chain of Phenylethanolamine N-methyltransferase (Homo sapiens) (P11086 whole entry, looked up, the tested form may be a part): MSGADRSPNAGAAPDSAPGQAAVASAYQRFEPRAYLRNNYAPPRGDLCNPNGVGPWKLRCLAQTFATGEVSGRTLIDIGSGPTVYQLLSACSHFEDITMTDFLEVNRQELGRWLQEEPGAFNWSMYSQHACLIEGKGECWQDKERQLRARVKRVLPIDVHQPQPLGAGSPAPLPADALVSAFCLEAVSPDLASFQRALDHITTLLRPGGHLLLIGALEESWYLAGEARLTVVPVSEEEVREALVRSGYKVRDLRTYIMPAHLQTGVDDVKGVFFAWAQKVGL
# Chain of Nicotinamide N-methyltransferase (Homo sapiens) (P40261 whole entry, looked up): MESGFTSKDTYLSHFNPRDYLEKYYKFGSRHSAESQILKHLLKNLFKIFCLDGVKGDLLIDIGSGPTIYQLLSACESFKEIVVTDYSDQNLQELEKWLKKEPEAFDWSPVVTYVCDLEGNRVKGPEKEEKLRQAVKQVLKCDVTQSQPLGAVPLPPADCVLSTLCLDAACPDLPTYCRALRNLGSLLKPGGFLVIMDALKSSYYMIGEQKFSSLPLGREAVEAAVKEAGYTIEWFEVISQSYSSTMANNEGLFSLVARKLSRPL
structure (smiles),measurement,setting,value
CC12CCC3C1C(c1c(cc(O)c(C(=O)c4ccccc4)c1O)O2)C3(C)C (stereo not given),activity,[1],-35.5%
same,Potency,[2],21.1 µM (active)
same,activity,[3],-25.6%
same,activity,[4],-30.9%
C=C1C(OC2OC(CO)C(O)C(O)C2O)CC2C(C)(C)C(O)CCC2(C)C1CC/C(C)=C\COC(=O)CC(=O)O (stereo not given),Potency,[5],4.83 µM (active)
same,activity,[1],-58.5%
same,"activity change, negative = inhibition",[2],0% [at 19.1 µM]
same,activity,[3],0%
same,activity,[4],2.99%
C=C1C(=O)OC2C3=C(C)C(=O)CC3C(C)CC(O)C12 (stereo not given),Potency,[5],14.5 µM (active)
C=C1C(=O)O[C@@H]2C=C(COC(C)=O)CC/C=C(\CO)CC[C@@H]12,activity,[1],-83.7%
same,"activity change, negative = inhibition",[2],2.22%
same,activity,[3],2.08%
same,activity,[4],0.0072%
C[C@]12CC[C@@H]3c4ccc(OS(=O)(=O)O)cc4CC[C@H]3[C@@H]1CCC2=O,Potency,[6],8.49 µM (active)
same,outcome,[7],inactive
same,outcome,[8],inactive
same,Potency,[9],inactive
same,outcome,[10],inactive
CN(C)c1ccc(NC(=O)NS(=O)(=O)c2ccc(Cl)cc2)cc1,activity,[1],-53.7%
same,Potency,[2],27.1 µM (active)
same,activity,[3],-25%
same,activity,[4],-83.5%
CC(=O)OC/C(=C/C(=O)O)CC[C@@H]1C(C=O)=CC[C@@H]2C(C)(C)CCC[C@@]12C,activity,[1],-75.1%
same,"activity change, negative = inhibition",[2],-3.55%
same,activity,[3],-14%
same,activity,[4],-7.72%
CC1(CO)CC(O)[C@]2(C(=O)O)CCC34CC3(C=CC3[C@]5(C)C(CC[C@]34C)C(C)(CO)[C@@H](O)[C@H](O)[C@@H]5O)C2C1 (stereo not given in full),activity,[1],-56.5%
same,"activity change, negative = inhibition",[2],-5.29% [at 29.8 µM]
same,activity,[3],-2.18%
same,activity,[4],-2.96%
C=C1C(=O)OC[C@@H]1C/C=C(\C)CC1CC(C)C(=O)O1 (stereo not given in full),Potency,[5],23 µM (active)
same,activity,[1],-80%
same,"activity change, negative = inhibition",[2],-0.246%
same,activity,[3],0.776%
same,activity,[4],0.671%
CNCCC(c1cccs1)c1ccc(O)c2ccccc12 (stereo not given),activity,[1],-4.76%
same,"activity change, negative = inhibition",[2],2.71%
same,activity,[3],-7.38%
same,activity,[4],-1.78%
CCC(C)C(=O)Oc1cc(C)ccc1C1(COC(=O)C(C)C)CO1 (stereo not given),Potency,[5],5.67 µM (active)
CCCCCCCOc1cc2c(cc1/C(C)=C/c1ccc(C(=O)O)cc1)C(C)(C)CCS2(=O)=O,activity,[1],-11.5%
same,Potency,[2],27.1 µM (active)
same,activity,[3],-71.1%
same,activity,[4],-11.4%
CCc1c(Cl)c(O)c(Cl)c(O)c1C(=O)O[C@H]1[C@H](O)[C@H](OC)[C@H](OC/C2=C\C=C\C[C@H](O)/C(C)=C\[C@H](CC)[C@@H](O[C@@H]3OC(C)(C)[C@@H](OC(=O)C(C)C)[C@H](O)[C@@H]3O)/C(C)=C/C(C)=C/C[C@@H]([C@@H](C)O)OC2=O)O[C@@H]1C,activity,[1],-16.7%
same,"activity change, negative = inhibition",[2],-5.75% [at 29.8 µM]
same,activity,[3],-8.66%
same,activity,[4],-8.05%
C=C1CC2[C@@]3(C)C=CC(=O)C(C)(C)C3=C(O)C(=O)[C@@]2(C)C2(C(=O)OC)C(=O)C(C)OC(=O)[C@@]12C (stereo not given in full),Potency,[5],8.93 µM (active)
